Shown are actives, neighbours in structure and some others; about 4% of the full set was active somewhere.
tim23-1 inh = inhibits growth of tim23-1 mutant yeast; hit rate 1.3% among 330,000; AID 463212; S. cerevisiae tim23-1 growth, BacTiter-Glo luminescence, 24 h; inhibition, % at 20 µM;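 active means growth inhibition of the mutant yeast at or above 50%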;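 further: temperature-sensitive mutant grown at 25 °C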
NALP1 yeast inh = blocks the NALP1 inflammasome reconstituted in yeast | S. cerevisiae NALP1/ASC/caspase-1 growth, X-gal OD620, 72 h | inhibition, % at 10 µM | hit rate 0.61% among 280,000; in the data active means inhibition mostly above about 24%, no sharp cut-off; inactive means mostly below about 32%
NALP3 yeast inh = blocks the NALP3 inflammasome reconstituted in yeast. Yeast reconstituted NLRP3/ASC/caspase-1, beta-gal luminescence, 24 h. AID 2825. inhibition, % at 10 µM. hit rate 0.39% among 330,000;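 active means inhibition of 50% or more; inactive means inhibition below 50%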
TIM10 inh = growth inhibitors of TIM10 yeast strain. S. cerevisiae TIM10 strain growth, BacTiter-Glo luminescence, 24 h. inhibition, % at 10 µM. hit rate 1.4% among 330,000. AID 463195;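 active means inhibition of 40% or more at the single tested concentration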;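 further: wild-type TIM10 isogenic control strain grown at permissive 25 °C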
tim10-1 inh = inhibits growth of tim10-1 mutant yeast | S. cerevisiae tim10-1 ts strain growth, BacTiter-Glo, 24 h | inhibition, % at 20 µM | hit rate 2.2% among 330,000;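 active means inhibition of at least 40%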;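 further: mutant grown at 25 °C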
tim10-1 conf = tim10-1 yeast growth inhibition, confirmed | hit rate 56% among 7,400 | inhibition, % at 20 µM | S. cerevisiae tim10-1 ts strain growth, BacTiter-Glo, 24 h | AID 463213 | shares compounds with tim10-1 inh;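 active means inhibition of yeast growth at or above a set limit in either of two repeat tests at 20 µM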;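 further: tim10-1 mutant grown at permissive 25 °C to find synthetic lethal compounds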
TIM10 conf = TIM10 yeast growth inhibition, confirmed. shares compounds with TIM10 inh. S. cerevisiae tim10 strain growth, BacTiter-Glo luminescence, 24 h. inhibition, % at 10 µM. hit rate 63% among 4,600;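 active means inhibition of yeast growth at or above a set limit in either of two replicates at 10 µM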; further: this counterscreen used the strain with wild-type TIM10
tim23-1 conf = confirmation of tim23-1 mutant yeast growth inhibitors. shares compounds with tim23-1 inh. S. cerevisiae tim23-1 growth, BacTiter-Glo luminescence, 24 h. inhibition, % at 20 µM. hit rate 83% among 4,400;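 active means inhibition above about 39% in either of two replicate wells at 20 µM, limit read from the data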;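 further: temperature-sensitive tim23-1 mutant grown at 25 °C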
A number is an active result; n = inactive; x = no result shown.

SMILES	tim23-1 inh	NALP1 yeast inh	NALP3 yeast inh	TIM10 inh	tim10-1 inh	tim10-1 conf	TIM10 conf	tim23-1 conf
O=C(NC1CCCCC1)C(c1ccncc1)N(Cc1ccccc1)C(=O)c1ccc(-c2ccccc2)[nH]1 (stereo not drawn)	n	n	n	n	n	x	x	x
CCNc1sc(C(=O)c2cccs2)c(N)c1-c1nc2ccccc2s1	72.5	n	n	45.3	52.9	n	35.7	n
CC(C)CCOC(=O)C[N+](C)(C)CCOC1CC2CCC1(C)C2(C)C (stereo not drawn)	n	n	n	n	n	x	x	x
COc1ccccc1NC(=O)c1ccc(-c2ccccc2F)o1	n	n	n	n	n	x	x	x
CC(=O)n1cc(CO)c2ccccc21	n	n	n	n	n	x	x	x
COc1ccccc1/C=C1\N=C(C(C)(C)C)OC1=O	51	n	n	47	44	47	34	67
O=C1NC(=O)/C(=C\c2ccccc2OCc2ccccc2)S1	n	n	n	43	45	33	n	x
CCN(CC)Cc1cc2[nH]c3c4ccc(Cl)cc4ncc3c2cc1OC	n	n	n	68	57	50	35	x
Cc1ccc(NC(=O)Cn2cnc3c(NCc4ccccc4)ncnc32)cc1C	n	x	x	n	n	x	x	x
O=Cc1coc2ccc3ccccc3c2c1=O	76	n	n	n	50	n	x	74
CCOc1cc(-c2cc(-c3ccc(N)cc3)nc(N)c2C#N)ccc1O	50.4	n	n	n	41.3	n	x	53.0
C/C(=N\NS(=O)(=O)c1ccccc1)c1ccc2c(c1)OCCO2	n	n	n	n	n	x	x	x
Cc1cc(C)c2cc(C)c(SCC(=O)NCc3ccco3)nc2c1	50	n	n	n	44	43	x	56
CSC1=NCCN1C(=O)Cc1ccc(-c2ccccc2)cc1	73	n	n	59	61	69	67	n
O=C1COc2ccc(C(=O)COC(=O)c3ccc([N+](=O)[O-])cc3Cl)cc2N1	n	x	n	n	n	x	x	x
CC(C)(CNC(=O)/C=C/c1ccc(F)cc1)CNC(=O)/C=C/c1ccc(F)cc1	n	n	n	n	n	x	x	x
O=C1/C(=C/c2cccc([N+](=O)[O-])c2)CCc2ccccc21	53.7	n	n	n	41.6	59.0	x	n
Cc1cccc(N=N/C(=C\O)C(=O)c2ccc(Br)cc2)c1	64	n	n	n	57	52	x	44
COc1ccc(CC(=O)Nc2ccc(-c3noc(-c4ccc(Cl)cc4)n3)cc2)cc1	n	n	n	n	n	x	x	x
COc1ccc(/C=C/c2nc3ccccc3n2C)cc1	66.0	n	n	70.2	56.8	49.2	67.3	46.6
Cn1ncc(Cl)c1C(=O)N1CCN(c2ccc(Cl)c(Cl)c2)CC1	50	n	n	n	41	n	x	42
CN1CCC(N2CCN(c3cccc(C(F)(F)F)c3)CC2)CC1	n	n	n	n	n	x	x	x
COc1ccc2oc(/C=C/N(C)C)c(C(=O)c3ccc(Cl)cc3)c2c1	50	n	n	n	45	n	x	51
Cc1cc(N2CCOCC2)n2nc(-c3cccc(F)c3)cc2n1	n	n	n	n	n	x	x	x
O=C(Nc1ccc(OCC(=O)N2CCC(Cc3ccccc3)CC2)cc1)c1ccco1	72	n	n	68	59	60	43	79
SMILES	tim23-1 inh	NALP1 yeast inh	NALP3 yeast inh	TIM10 inh	tim10-1 inh	tim10-1 conf	TIM10 conf	tim23-1 conf
COc1ccc(S(=O)(=O)Nc2cccc3c2O[C@H](CN(C)C(=O)Nc2ccccc2)[C@@H](C)CN([C@H](C)CO)C3=O)cc1	n	x	n	n	n	x	x	x
CCCCc1c(C)c(C#N)c2nc3ccccc3n2c1NCCN(C)C	65	34	n	52	57	63	37	69
Cc1nc(C)n(C(C)CNS(=O)(=O)c2ccc(Cl)cc2)n1 (stereo not drawn)	n	n	n	n	n	x	x	x
CCOc1cc(/C=C(\C#N)C(N)=O)ccc1OS(=O)(=O)c1ccccc1	56.7	n	n	n	47.8	37.8	x	58.1
CCOc1ccc2nc(N/C(N)=N/C(=S)Nc3cccc(C)c3)nc(C)c2c1	n	n	n	n	n	x	x	x
CCC(=O)Nc1cccc(-c2csc(-c3ccccc3)n2)c1	55.0	n	n	52.4	40.2	34.9	n	59.6
CCNC(=S)NNC(=O)c1cc(-c2cccc(OC)c2)nc2ccccc12	56	n	n	n	56	50	x	54
CC1CCC(C(C)C)C(OCC(O)CNC(C)c2ccccc2)C1 (stereo not drawn)	n	n	n	n	n	x	x	x
Clc1ccccc1OCCn1nnc2ccccc21	n	n	n	n	n	x	x	x
Oc1c(C2=NCCNC(C(F)(F)F)=C2)ccc2ccccc12	58.6	n	n	43.6	48.4	n	42.8	70.9
Cc1cc(S(=O)(=O)N2CCOCC2)ccc1NC(=O)c1ccc(F)cc1	n	n	n	n	n	x	x	x
CCN(CC(=O)Nc1c(F)cccc1F)C(=O)c1cc2ccccc2oc1=O	n	x	n	n	n	x	x	x
S=C(N/N=C/c1ccco1)NC1CC2CCC1C2 (stereo not drawn)	n	n	n	42	51	36	51	x
COc1cccc(CNC(=O)CCc2ccc(OC)c(OC)c2)c1	n	n	n	n	n	x	x	x
Cc1ccccc1OCC(=O)OCC(=O)Nc1cc(S(=O)(=O)N2CCCCC2)ccc1Cl	n	x	n	n	n	x	x	x
O=c1/c(=C/c2ccco2)sc2nc(-c3ccccc3Br)nn12	57.1	n	n	63.7	45.0	40.7	51.0	45.2
O=C1c2ccccc2C(=O)c2c1cccc2-n1nnc2ccccc21	n	x	n	n	n	x	x	x
COc1cccc(/C=N/NC(=O)C(C)Cn2cnc3ccccc32)c1 (stereo not drawn)	n	n	n	n	n	x	x	x
CCOc1ccc(NC(=O)Nc2cc(C(C)C)ccc2C)cc1	n	n	n	n	n	x	x	x
CC(C)Cn1c(=S)[nH]c2cc(Cl)ccc21	n	n	n	50.0	42.8	n	n	x
O=C(Nc1cccc(NC(=O)c2ccc(Br)o2)c1)c1ccccc1	n	n	n	n	n	x	x	x
CCOC(=O)N/N=C/c1c(C)nn(-c2cccc(C(F)(F)F)c2)c1Cl	58	n	n	n	47	36	x	60
COC(=O)c1cc(C)[nH]c2c(C)cc3nc4ccccc4c3c12	59	n	n	n	50	42	x	n
COC(=O)N/N=C/c1ccc([N+](=O)[O-])s1	83	n	n	n	42	33	x	88
CC1=NN(C(N)=S)C(=O)C1N=Nc1cccc(Cl)c1C (stereo not drawn)	57	n	n	n	43	43	x	62
Cc1ccc2occ(/C=N/NC(=O)c3ccc(Cl)cc3)c(=O)c2c1	n	n	n	n	n	x	x	x

Screens (PubChem)
